In PubChem BioAssay AID1159580 (chemical genetic matrix, 2015):
Among all 5,500 compounds or so, about 2,000 (36%) were called active. Inconclusive results (about 18%) are left out. Rule as the data show it: active = normalized growth mostly below about 0.91 (no sharp cut-off); inconclusive = no clear call, values can overlap the other calls; inactive = mostly above about 0.92. Some of the results follow.

Test: chemical genetic growth profiling, strain panel (AID 1159580);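 also: tested at 20 µM; growth read once vehicle control cultures reached saturation at 30 °C; 1 = growth at the plate median or of vehicle wells; lower values mean less growth of the strain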
Details: growth OD
[1] = S. cerevisiae deletion strains, locus YAL013W, strain DEP1, hits give low values
[2] = S. cerevisiae deletion strains, locus YDR150W, strain NUM1, hits give low values
[3] = S. cerevisiae deletion strains, locus YGR078C, strain PAC10, hits give low values
[4] = S. cerevisiae deletion strains, locus YJR075W, strain HOC1, hits give low values
[5] = S. cerevisiae deletion strains, locus YMR307W, strain GAS1, hits give low values
[6] = S. cerevisiae deletion strains, locus YNL322C, strain KRE1, hits give low values
[7] = S. cerevisiae deletion strains, locus YBR229C, strain ROT2, hits give low values
[8] = S. cerevisiae deletion strains, locus YDL101C, strain DUN1, hits give low values
[9] = S. cerevisiae deletion strains, locus YEL061C, strain CIN8, hits give low values
[10] = S. cerevisiae deletion strains, locus YHR030C, strain SLT2, hits give low values
[11] = S. cerevisiae deletion strains, locus YJR043C, strain POL32, hits give low values
[12] = S. cerevisiae deletion strains, locus YLR039C, strain RIC1, hits give low values
[13] = S. cerevisiae deletion strains, locus YLR262C, strain YPT6, hits give low values
[14] = S. cerevisiae deletion strains, locus YNL153C, strain GIM3, hits give low values
[15] = S. cerevisiae deletion strains, locus YPL241C, strain CIN2, hits give low values

Measured: normalized growth

COc1cc(CNC(=O)CCCCCCC(C)C)ccc1O
inactive: [1] 0.944 | S. cerevisiae deletion strains, locus YAL040C, strain CLN3, hits give low values 0.986 | S. cerevisiae deletion strains, locus YCL061C, strain MRC1 (second series), hits give low values 0.993 | [2] 1 | S. cerevisiae deletion strains, locus YDR363W, strain ESC2, hits give low values 0.974 | S. cerevisiae deletion strains, locus YER002W, strain NOP16, hits give low values 1 | [3] 0.999 | [4] 0.988 | [5] 0.973 | S. cerevisiae deletion strains, locus YNL175C, strain NOP13, hits give low values 1.01 | S. cerevisiae deletion strains, locus YNL197C, strain WHI3, hits give low values 0.981 | S. cerevisiae deletion strains, locus YNL224C, strain SQS1, hits give low values 0.981 | [6] 0.983 | S. cerevisiae deletion strains, locus YOR083W, strain WHI5 (second series), hits give low values 0.981

CCC[C@H]1CC2=C(C[C@@H](CC)CC3=C1C(=O)OC3=O)C(=O)OC2=O
inactive: S. cerevisiae deletion strains, locus YBR021W, strain FUR4, hits give low values 1 | [7] 1.01 | S. cerevisiae deletion strains, locus YCL029C, strain bik1, hits give low values 1.02 | S. cerevisiae deletion strains, locus YDL035C, strain GPR1, hits give low values 1.03 | S. cerevisiae deletion strains, locus YDL074C, strain BRE1, hits give low values 1.02 | [8] 1.02 | S. cerevisiae deletion strains, locus YDL134C, strain PPH21, hits give low values 1.01 | S. cerevisiae deletion strains, locus YDL185W, strain tfp1, hits give low values 1.01 | S. cerevisiae deletion strains, locus YDL192W, strain arf1, hits give low values 1.02 | S. cerevisiae deletion strains, locus YDR101C, strain arx1, hits give low values 1.03 | [2] 1.01 | S. cerevisiae deletion strains, locus YDR162C, strain NBP2, hits give low values 1.01 | S. cerevisiae deletion strains, locus YDR318W, strain mcm21, hits give low values 0.998 | S. cerevisiae deletion strains, locus YDR388W, hits give low values 1.02 | S. cerevisiae deletion strains, locus YDR502C, strain sam2, hits give low values 1.01 | [9] 1.01 | S. cerevisiae deletion strains, locus YER110C, hits give low values 1.02 | S. cerevisiae deletion strains, locus YER155C, strain BEM2, hits give low values 1.01 | S. cerevisiae deletion strains, locus YER167W, strain BCK2, hits give low values 1.01 | S. cerevisiae deletion strains, locus YGL086W, strain mad1, hits give low values 1.05 | S. cerevisiae deletion strains, locus YGL248W, strain PDE1, hits give low values 1 | [3] 1.01 | S. cerevisiae deletion strains, locus YGR135W, strain pre9, hits give low values 1 | S. cerevisiae deletion strains, locus YGR252W, strain gcn5, hits give low values 0.969 | [10] 1.01 | S. cerevisiae deletion strains, locus YHR079C, strain IRE1 (second series), hits give low values 1.02 | S. cerevisiae deletion strains, locus YHR094C, strain hxt1, hits give low values 1.01 | S. cerevisiae deletion strains, locus YHR129C, strain ARP1, hits give low values 1.02 | S. cerevisiae deletion strains, locus YHR200W, strain rpn10, hits give low values 1 | S. cerevisiae deletion strains, locus YIL066C, strain RNR3, hits give low values 1.02 | S. cerevisiae deletion strains, locus YIL073C, strain SPO22, hits give low values 1.07 | S. cerevisiae deletion strains, locus YIR030C, strain dcg1, hits give low values 1.01 | S. cerevisiae deletion strains, locus YJL095W, strain BCK1, hits give low values 1.01 | S. cerevisiae deletion strains, locus YJL134W, strain LCB3, hits give low values 1.01 | S. cerevisiae deletion strains, locus YJL168C, strain set2, hits give low values 1.01 | S. cerevisiae deletion strains, locus YJL187C, strain SWE1 (second series), hits give low values 1.02 | [11] 1.01 | [4] 1.01 | S. cerevisiae deletion strains, locus YKL068W, hits give low values 0.979 | S. cerevisiae deletion strains, locus YKL085W, strain MDH1 (second series), hits give low values 0.932 | S. cerevisiae deletion strains, locus YKL085W, strain MDH1, hits give low values 0.932 | S. cerevisiae deletion strains, locus YKL190W, strain CNB1, hits give low values 1.01 | S. cerevisiae deletion strains, locus YKR001C, strain vps1, hits give low values 1.02 | [12] 1.04 | S. cerevisiae deletion strains, locus YLR058C, strain SHM2, hits give low values 1.01 | S. cerevisiae deletion strains, locus YLR102C, strain apc9, hits give low values 1.02 | [13] 1.02 | S. cerevisiae deletion strains, locus YLR268W, strain sec22, hits give low values 1.04 | S. cerevisiae deletion strains, locus YLR330W, strain CHS5, hits give low values 1.01 | S. cerevisiae deletion strains, locus YLR342W, strain FKS1 (second series), hits give low values 1.03 | S. cerevisiae deletion strains, locus YLR371W, strain rom2, hits give low values 1.03 | S. cerevisiae deletion strains, locus YLR418C, strain cdc73, hits give low values 0.991 | S. cerevisiae deletion strains, locus YML016C, strain PPZ1, hits give low values 1 | S. cerevisiae deletion strains, locus YML032C, strain rad52, hits give low values 0.999 | S. cerevisiae deletion strains, locus YML124C, strain tub3, hits give low values 1.01 | S. cerevisiae deletion strains, locus YMR078C, strain ctf18, hits give low values 1.01 | S. cerevisiae deletion strains, locus YMR223W, strain ubp8, hits give low values 0.987 | [5] 0.947 | S. cerevisiae deletion strains, locus YNL067W, strain RPL9B, hits give low values 1.01 | [14] 1.02 | S. cerevisiae deletion strains, locus YNL233W, strain BNI4, hits give low values 0.999 | S. cerevisiae deletion strains, locus YNL307C, strain MCK1, hits give low values 1.02 | [6] 1.01 | S. cerevisiae deletion strains, locus YNR052C, strain pop2, hits give low values 0.998 | S. cerevisiae deletion strains, locus YOL006C, strain TOP1, hits give low values 1.08 | S. cerevisiae deletion strains, locus YOL012C, strain htz1 0.773 | S. cerevisiae deletion strains, locus YOL147C, strain pex11, hits give low values 1.01 | S. cerevisiae deletion strains, locus YOR061W, strain CKA2, hits give low values 1.01 | S. cerevisiae deletion strains, locus YOR069W, strain VPS5, hits give low values 1.02 | S. cerevisiae deletion strains, locus YOR136W, strain idh2, hits give low values 1.04 | S. cerevisiae deletion strains, locus YOR144C, strain elg1, hits give low values 1.01 | S. cerevisiae deletion strains, locus YOR184W, strain ser1, hits give low values 1.02 | S. cerevisiae deletion strains, locus YOR316C, strain cot1, hits give low values 1.02 | [15] 1.01 | S. cerevisiae deletion strains, locus YPR119W, strain clb2, hits give low values 1.02 | S. cerevisiae deletion strains, locus YPR163C, strain tif3, hits give low values 1.01 | S. cerevisiae deletion strains, locus YPR167C, strain met16, hits give low values 0.998 | S. cerevisiae deletion strains, strain wtn01, hits give low values 1.06
active: S. cerevisiae deletion strains, locus YGL078C, strain dbp3, hits give low values 0.65 | S. cerevisiae deletion strains, locus YIL125W, strain kgd1, hits give low values 0.875 | S. cerevisiae deletion strains, locus YKL009W, strain mrt4, hits give low values 0.663 | S. cerevisiae deletion strains, locus YNL250W, strain rad50, hits give low values 0.814 | S. cerevisiae deletion strains, locus YNL271C, strain bni1, hits give low values 0.845 | S. cerevisiae deletion strains, locus YNL298W, strain CLA4, hits give low values 0.818 | S. cerevisiae deletion strains, locus YPR141C, strain kar3, hits give low values 0.896

CSC1=NCN(Cc2ccccc2)CN1
inactive: [1] 0.991 | [7] 0.996 | [8] 1 | [2] 1.01 | [9] 0.981 | [3] 1 | [10] 1.02 | S. cerevisiae deletion strains, locus YHR087W, strain rtc3, hits give low values 1 | [11] 1 | [4] 0.99 | [12] 0.969 | S. cerevisiae deletion strains, locus YLR058C, strain SHM2 (second series), hits give low values 1.01 | S. cerevisiae deletion strains, locus YLR085C, strain ARP6, hits give low values 0.954 | [13] 0.972 | S. cerevisiae deletion strains, locus YML094W, strain GIM5, hits give low values 0.981 | S. cerevisiae deletion strains, locus YMR219W, strain ESC1, hits give low values 0.986 | S. cerevisiae deletion strains, locus YMR263W, strain SAP30, hits give low values 1 | [14] 1.02 | S. cerevisiae deletion strains, locus YNL298W, strain CLA4 (second series), hits give low values 1 | [6] 0.972 | S. cerevisiae deletion strains, locus YNR030W, strain Alg12, hits give low values 0.977 | S. cerevisiae deletion strains, locus YPL055C, strain LGE1, hits give low values 1.06 | [15] 0.987 | S. cerevisiae deletion strains, locus YPR135W, strain CTF4, hits give low values 1.1 | S. cerevisiae strains, strain wild type, hits give low values 0.98
